The campaign covered roughly 310,000 compounds. About 14,000 (4.5%) showed an effect of 50% or more. Effects have a minus sign here. For the sample, strong results were picked, then their nearest neighbours and some compounds at random.
target: human ether-à-go-go-related gene (hERG) potassium channel (human, UniProt Q12809); assay: primary screen, population patch clamp on CHO cells stably expressing hERG; higher = less effect of the substance
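Further: peak tail current of the secondary pulse compared with the same well before compound.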

Sequence of human ether-à-go-go-related gene (hERG) potassium channel (Q12809 whole entry, looked up): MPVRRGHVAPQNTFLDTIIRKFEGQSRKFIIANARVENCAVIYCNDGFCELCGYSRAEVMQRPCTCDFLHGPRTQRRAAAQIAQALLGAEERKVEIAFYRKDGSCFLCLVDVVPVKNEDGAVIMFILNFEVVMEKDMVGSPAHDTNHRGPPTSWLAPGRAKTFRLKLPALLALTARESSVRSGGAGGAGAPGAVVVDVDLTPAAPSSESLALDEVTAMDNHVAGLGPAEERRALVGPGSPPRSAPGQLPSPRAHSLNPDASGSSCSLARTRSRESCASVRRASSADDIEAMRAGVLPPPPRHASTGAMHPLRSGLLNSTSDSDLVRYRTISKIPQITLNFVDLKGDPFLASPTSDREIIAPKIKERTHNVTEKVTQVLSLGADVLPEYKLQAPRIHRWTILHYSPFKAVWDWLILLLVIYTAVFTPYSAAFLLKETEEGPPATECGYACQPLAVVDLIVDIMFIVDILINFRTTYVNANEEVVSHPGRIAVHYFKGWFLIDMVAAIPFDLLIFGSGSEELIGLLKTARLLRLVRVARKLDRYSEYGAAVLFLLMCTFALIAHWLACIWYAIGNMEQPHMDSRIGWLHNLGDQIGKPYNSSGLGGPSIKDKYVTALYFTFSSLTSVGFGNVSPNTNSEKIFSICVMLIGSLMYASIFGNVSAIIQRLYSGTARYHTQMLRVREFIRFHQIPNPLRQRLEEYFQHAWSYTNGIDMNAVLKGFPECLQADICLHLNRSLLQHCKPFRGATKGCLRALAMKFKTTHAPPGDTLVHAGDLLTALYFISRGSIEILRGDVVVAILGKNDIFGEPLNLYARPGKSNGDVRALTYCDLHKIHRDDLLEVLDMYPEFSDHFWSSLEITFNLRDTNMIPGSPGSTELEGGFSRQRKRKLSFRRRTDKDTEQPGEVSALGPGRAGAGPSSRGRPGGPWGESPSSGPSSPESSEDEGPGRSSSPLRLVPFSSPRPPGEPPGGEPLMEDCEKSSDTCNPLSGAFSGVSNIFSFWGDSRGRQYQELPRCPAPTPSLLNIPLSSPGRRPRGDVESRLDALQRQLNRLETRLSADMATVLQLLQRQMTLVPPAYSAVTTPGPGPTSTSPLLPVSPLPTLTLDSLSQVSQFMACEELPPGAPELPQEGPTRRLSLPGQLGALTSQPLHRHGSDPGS

| Structure (SMILES) | hERG current change (%, negative = inhibition) at 10uM [%] |
| --- | --- |
| Cn1c(=O)n(Cc2ccccc2)c(=O)c2c1nc1n2CCN1Cc1ccco1 | -36.7 |
| NC1=NC[C@H](Cc2ccc(O)cc2)N1CCCCC1CCCCC1 | -50.2 |
| COc1ccc(NC(=O)CSCC(=O)N=c2sccn2C)cc1 | 11 |
| O=C(NCCc1ccccc1F)/C(=C/c1cccnc1)NC(=O)c1ccccc1 | -52.2 |
| CC1(C)CC2(CC(c3ccccc3)Oc3cc(O)ccc32)NC(=S)N1 (stereo not drawn) | -1.82 |
| CCc1cc(C(=O)OC)c(NC(=O)CN2CCN(C(=O)C3CCCO3)CC2)s1 (stereo not drawn) | -47.2 |
| CC(C)C(CCNC(=O)CC(Cc1ccccc1)c1ccco1)c1ccco1 (stereo not drawn) | -20 |
| CCn1c(SC)nnc1C1CCN(S(=O)(=O)c2ccc(OC)cc2)CC1 | -4.3 |
| CC(=O)Oc1c(Cl)c(N2CCOCC2)c(OC(C)=O)c2ccccc12 | -25.2 |
| OCCCNc1nnc(-c2ccccc2)c2ccccc12 | 2.95 |
| CCc1nn(CC(=O)NCCCN(CC)c2cccc(C)c2)c(=O)c2cc3occc3n12 | -16.3 |
| CN(C)CC(c1ccccc1)c1ccccc1.Cl | 5.32 |
| O=S(=O)(c1ccccc1)c1nc(-c2ccccc2)oc1N1CCCC1 | 8.44 |
| CCN1CCN(C(=S)Nc2cccc(C(F)(F)F)c2)CC1 | -7.79 |
| CCN(CC)C(=O)c1cccc(-c2ccc(OC)cc2)c1 | -17 |
| CC12CCC(=O)N1C(C(=O)Nc1ccccc1N1CCCCC1)CS2 (stereo not drawn) | -15.9 |
| Cl.O=C(CNCCO)N1CCc2ccccc21 | -5.27 |
| CCOC(=O)c1c(NC(=O)CSc2nnc(-c3cccnc3)o2)sc(C(C)=O)c1C | -46.1 |
| COc1nnc(-c2ccc(N3CCOCC3)c(NC(=O)c3ccc(C)cc3)c2)c2ccccc12 | -68.9 |
| CCN1CCN(c2nc(N)c([N+](=O)[O-])c(Nc3ccc(C)cc3)n2)CC1 | -68.9 |
| COc1cccc(C2CC(c3cccs3)=NN2S(C)(=O)=O)c1OC (stereo not drawn) | 7.29 |
| Cc1ccc(C(=O)N2CCN(c3ccc([N+](=O)[O-])cc3-n3cccc3)CC2)cc1 | -56.4 |
| Cc1c(C=O)cnn1CCC(=O)O | 4.76 |
| Cc1c(N=N/C(C(=O)Nc2ccccc2)=C(/O)c2ccccc2)c(=O)n(-c2ccccc2)n1C | 8.85 |

| Structure (SMILES) | hERG current change (%, negative = inhibition) at 10uM [%] |
| --- | --- |
| Cc1ccc(C2CN(C)CC2C(=O)c2ccc(F)cc2)cc1 (stereo not drawn) | -53.2 |
| CC(=O)c1sc(NC(=O)C(C)C)nc1C | -0.878 |
| CCOC(=O)C(NC(=O)Nc1ccc(C(N)=O)cc1)(c1ccccc1)C(F)(F)F (stereo not drawn) | -14.6 |
| CN1c2ccsc2/C(=N/NC(=O)c2c(F)cccc2F)CS1(=O)=O | 4.31 |
| O=S(=O)(NCc1ccccn1)c1cc(OCC(F)(F)F)ccc1OCC(F)(F)F | -69.9 |
| Cc1cc(C)n(CC(=O)N2CCCC(N3CCN(c4ccc(F)cc4)CC3)C2)n1 (stereo not drawn) | -18.1 |
| CCOC(=O)c1sc(NC(=O)c2ccc3ncsc3c2)nc1C | 10.8 |
| COc1ccc(NS(=O)(=O)c2cccc(C(=O)NCC(c3ccccc3OC)N3CCCC3)c2)cc1 (stereo not drawn) | -55.4 |
| CCN(CC)S(=O)(=O)c1ccc(NC(=O)c2cccc3c2C(=O)N(CCOC)C3)cc1 | -1.36 |
| COc1ccc(C(=O)N2CCN(CCNC(=O)C(=O)Nc3ccc(F)cc3)CC2)cc1 | -69.6 |
| CCOc1ccc(-n2c(CC)nc3ccccc3c2=O)cc1 | 1.33 |
| O=C(Nc1ccccc1C(=O)Nc1ccccc1C(=O)O)c1ccccc1 | 20.5 |
| CCN1CCc2c(C#N)c(N3CCOCC3)nc(N3CCOCC3)c2C1 | 5.21 |
| COc1ccc(C2=NOC(C)(c3nnc(-c4ccccc4)o3)C2)cc1 (stereo not drawn) | -58.3 |
| Cc1ccc(NC(=O)CSCC(=O)N2CCN(C(=O)c3ccco3)CC2)cc1 | -21.6 |
| COC(=O)c1c(C(=O)OC)c2cc(C)ccn2c1Cl | -24.9 |
| CCCCN(CC(=O)NCc1ccc(F)cc1)C(=O)c1ccco1 | 8.72 |
| COc1ccc(/C=C2\CCCCC2=O)cc1 | -6.19 |
| COc1ccc(Oc2ccc(C(F)(F)F)cc2NC(=O)c2ccc(F)cc2)cc1 | 6.56 |
| Cc1noc2ncnc(N3CCN(c4ccc(F)cc4)CC3)c12 | -38.3 |
| CN(CC(=O)Nc1cccnc1)S(=O)(=O)c1ccc(Br)cc1 | -21.3 |
| O=C(CN1CCN(S(=O)(=O)c2ccc(Cl)cc2)CC1)NCc1cccs1 | -59.1 |
| CCC(C)NC(=O)CSc1nc2ccc(N3CCOCC3)cc2c(=O)n1CCc1ccccc1 (stereo not drawn) | 3.14 |
| COc1ccc(S(=O)(=O)N/N=C(/C)c2ccco2)cc1 | -6.76 |

| Structure (SMILES) | hERG current change (%, negative = inhibition) at 10uM [%] |
| --- | --- |
| Cn1cc(Cl)c(-c2nc3ccccc3[nH]2)n1 | -1.45 |
| CCN=C1S/C(=C\c2cn(C(C)=O)nc2-c2ccccc2)C(=O)N1CC | 8.23 |
| Nc1nc(CN2CCN(Cc3ccc4c(c3)OCO4)CC2)nc(Nc2ccccc2)n1 | -75.6 |
| CS(=O)(=O)N(CCc1ccccc1)CC(=O)NCc1ccco1 | -3.21 |
| COc1ccc(C[C@H]2CN3C(=NC[C@@H]3C(C)C)N2CCNC(=O)CCC2CCCCC2)cc1 | -80.4 |
| COc1ccc(-c2c(S(=O)(=O)c3ccccc3)cnn2-c2ccccc2)cc1 | -2.43 |
| CS(=O)(=O)Nc1ccc(C(=O)NC2CCCCC2)cc1 | -0.845 |
| Cc1c(C(=O)NCCN2CCCC(O)C2)oc2c(F)cccc12 (stereo not drawn) | -1.78 |
| CNc1ccc(Oc2c(F)c(F)nc(F)c2F)cc1 | -0.34 |
| COc1ccc(-c2oc3ncnc(NCCN4CCOCC4)c3c2-c2ccc(OC)cc2)cc1 | 2.75 |
| Cc1cc(OCc2cc(C(=O)N(Cc3nccn3C)C(C)C)no2)cc(C)c1Cl | -58.5 |
| CCOc1ccc(C(NC(=O)CC)c2c(O)ccc3ccccc23)cc1 (stereo not drawn) | -7.96 |
| CCS(=O)(=O)N1N=C(c2cccc(NS(C)(=O)=O)c2)CC1c1ccccc1 (stereo not drawn) | -16.9 |
| Cc1ccc(-n2nc3c(=O)n(C(C)C(=O)NCc4ccc5c(c4)OCO5)nc(C)c3c2C)cc1 (stereo not drawn) | 1.78 |
| CCOc1cccc(-c2c(C(=O)N/N=C/c3ccncc3)nnn2-c2nonc2N)c1 | -9.65 |
| COc1cccc(C(=O)N2CCN(C3CCCCC3)CC2)c1.O=C(O)C(=O)O | -13.5 |
| CC(=O)c1cccc(Nc2cc(C)nc3c(C)cc(C)cc23)c1.Cl | -56.1 |
| Cc1nnc(SCC(=O)Nc2ncc(Cl)cc2Cl)n1Cc1ccccc1 | -15.6 |
| CCOC(=O)c1sc(=NC(=O)COc2ccc(Cl)cc2)n(C)c1C | 3.44 |
| COc1ccc(CCNC(=O)C2=CC=CN3CCS(=O)(=O)N=C23)cc1 | -7.92 |
| Cc1ccc2c(c1)c1c(n2CC(O)CN2CCC(C)CC2)CCCC1 (stereo not drawn) | -58.1 |
| O=C(c1cc(COc2ccc(F)cc2Cl)on1)N1CCCCCC1 | -3.89 |
| C=CCSc1ncccc1C(=O)NCCc1ccc(Cl)cc1 | 6.54 |
| COc1cccc(-n2c(C)nn(CCOc3ccccc3)c2=O)c1 | 8.58 |

| Structure (SMILES) | hERG current change (%, negative = inhibition) at 10uM [%] |
| --- | --- |
| O=C1NC(=O)C(=Cc2cc([N+](=O)[O-])ccc2N2CCCCC2)C(=O)N1 | 7.84 |
| COc1ccccc1C(=O)NCC(=O)N=Nc1c(O)n(C(C)C)c2ccccc12 | -7.32 |
| CSc1nc(C)cc(C)c1S(=O)(=O)c1ccccc1C | 7.41 |
| COc1ccc(NC(=O)CO/N=C2/CCCc3nonc32)c(OC)c1 | 11.1 |
| COc1ccc(N2CCN(c3ncnc4scc(-c5ccc(F)cc5)c34)CC2)cc1 | -0.492 |
| CCn1cc(CN2CCC(C(=O)Nc3cccc(-c4cccc(Cl)c4)c3)CC2)cn1 | -67.9 |
| Cc1cccc(Cn2c(=O)c3c(nc4n3CCN4Cc3ccco3)n(C)c2=O)c1 | -52.2 |
| Cc1cccc(-c2nc(=S)c3c(n2Cc2ccco2)CCCC3)c1 | 7.14 |
| Cc1ccc(-c2noc(-c3ccccc3C(=O)NCC3CCCO3)n2)cc1 (stereo not drawn) | -18.6 |
| CC12CCC(=O)N1C(C(=O)Nc1nc(-c3ccccc3Cl)cs1)CS2 (stereo not drawn) | -6.16 |
| NC(=S)N1OC[C@@H]2COc3ccc4ccccc4c3[C@@H]21 | 4.27 |
| CC(=O)OCCn1c(C)[n+](CCOC(C)=O)c2cc(Cl)c(Cl)cc21.[I-] | 14.7 |
| COc1ccc(NC(=O)c2sc3ncnc(N4CCN(c5ccccn5)CC4)c3c2C)cc1Cl | -23 |
| O=C(CN1CCN(S(=O)(=O)c2ccc(F)cc2)CC1)Nc1ccc(F)cc1F | -60.3 |
| CN(CC(=O)Nc1cccc(F)c1)C(=O)c1ccc(N2CCCCCC2)c([N+](=O)[O-])c1 | 17.9 |
| CC1(c2ccccc2)NC(=O)N(CC(=O)NC(=O)NC2CCCC2)C1=O (stereo not drawn) | 0.115 |
| COCCCNc1ncnc2c1nc1n2CCCC1 | 18.6 |
| CNC(=O)c1ccc(-c2cc(C(F)(F)F)nn2C)s1 | 17.6 |
| COc1cccc(C2C(C(=O)c3cc4ccccc4o3)=C(O)C(=O)N2CCN(C)C)c1OC (stereo not drawn) | 0.215 |
| COc1ccc(C(=O)NCCC2=CCCCC2)cc1OC | -3.21 |
| COc1ccc(-c2cc(C#N)nc(N3CCN(C)CC3)n2)cc1 | -42.5 |
